71 compounds from PubChem BioAssay AID588726 (The Scripps Research Institute Molecular Screening Center, 2011) can be followed below.

Each structure is given as a SMILES string. The whole screen tested about 360,000 compounds, of which about 8,200 (2.3%) were called active. This is one part of a sample in which actives are shown more often than they occur. Unmarked numbers belong to inactive results. No stated cut-off is given here; in the data, active means inhibition above about 27%; inactive means the rest.

The assay deals with Fructose-bisphosphate aldolase (Mycobacterium tuberculosis (strain ATCC 25618 / H37Rv)) (UniProt P9WQA3). The assay is described as follows: M. tuberculosis aldolase activity blockers – biochemical, fluorescence, strain H37Rv, primary screen (AID 588726).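 Further: 0% = vehicle and 100% = reference inhibitor.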 Particulars: purified M. tuberculosis FBA, fluorescence read-out, at 1 µM, stronger effect = higher value.
Fructose-bisphosphate aldolase (Mycobacterium tuberculosis (strain ATCC 25618 / H37Rv)), sequence (P9WQA3 whole entry, looked up): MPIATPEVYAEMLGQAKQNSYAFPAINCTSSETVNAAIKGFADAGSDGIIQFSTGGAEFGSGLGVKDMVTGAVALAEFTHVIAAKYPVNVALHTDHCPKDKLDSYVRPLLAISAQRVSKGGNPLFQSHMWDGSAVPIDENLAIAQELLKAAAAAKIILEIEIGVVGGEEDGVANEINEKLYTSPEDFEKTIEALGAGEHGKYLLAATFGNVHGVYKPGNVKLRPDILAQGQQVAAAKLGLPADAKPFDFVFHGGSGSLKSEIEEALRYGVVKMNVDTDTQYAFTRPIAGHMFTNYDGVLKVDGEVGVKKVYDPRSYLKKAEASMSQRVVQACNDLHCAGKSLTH
As to `CC1CC2=C(CC1/C=N/NC(N)=S)C(C)(C)CCC2` (stereo unspecified), the inhibition (commonly the drop in the measured response relative to a control, in per cent) was -2.62%.
Under `CCSc1nc(=S)n(CC)c(C)c1C(C)=O` stands -0.42%.
Under `COc1ccccc1-c1oc2ccccc2c1C#CCCCCO` stands 30.8% (active).
Under `CCC12CN3CC(CC)(CN(C1)C31C(=O)N(C)c3ccc(C)cc31)C2=O` (stereo unspecified) stands -4.48%; under `COc1cc2sc(C)nc2cc1C`, 4.23%.
Regarding `Nc1ccc(C(=O)OCC(=O)NC2CCS(=O)(=O)C2)cc1[N+](=O)[O-]` (stereo unspecified), the inhibition is -2.41%.
Under `COc1cccc(NC(=O)[C@H](Cc2c[nH]c3ccccc23)NC(=O)[C@@H]2Cc3ccccc3CN2)c1` stands 10.6%; under `COc1ccccc1N(C)S(=O)(=O)c1ccc(C(=O)N2CCC(C(N)=O)CC2)cc1`, 2.31%.
Under `Cc1cc(OCc2cc(C(=O)O)oc2C)c2c3c(c(=O)oc2c1)CCCC3` stands 107% (active).
Under `CN(C)S(=O)(=O)c1cccc(NC(=S)N/N=C/C(=O)c2ccccc2)c1` stands -3.5%; under `O=S(=O)(Nc1ccc2[nH]ncc2c1)c1ccccc1Cl`, -2.11%; under `COc1ccc(C2CC(c3cccs3)=NN2c2nc(C)c(C(C)=O)s2)cc1OC` (stereo unspecified), 16.3%.
`N#Cc1c(N2CCCCC2)nc(N)c2c(N)nc(SCC(=O)O)cc12`: the inhibition is 29.2% (active).
Under `CC1CCN(S(=O)(=O)c2ccc3c(c2)n(C)c(=O)n3C)CC1` stands -1.94%; under `CCC(=O)Nc1ccc2nn(-c3ccc(F)cc3)nc2c1`, 102% (active).
Turning to `CCc1ccc(-c2cc(C(=O)NCc3ccco3)c3ccccc3n2)s1`, the inhibition was 54.1% (active).
Regarding `O=C(COC(=O)CCCN1C(=O)c2cccc3cccc(c23)C1=O)NC1CCS(=O)(=O)C1` (stereo unspecified), the inhibition is 45.1% (active).
Under `CNC(=O)C[C@H]1C(=O)N(Cc2ccccc2)C[C@@H]1CSC` stands 3.42%.
With `CCN(CC(=O)Nc1cc(Cl)ccc1C)C(=O)CSCc1ccccc1`, the inhibition was 1.52%.
Under `CCC1Oc2ccccc2N(CC(=O)NCCCN2CCN(CC)CC2)C1=O` (stereo unspecified) stands -0.48%.
In the case of `CN(C(=O)CSc1nnc(N)s1)c1c(N)n(Cc2ccccc2)c(=O)[nH]c1=O`, the inhibition was 1.14%.
Under `COc1cccc(C(=O)OCc2cc(=O)oc3c(C)c(C)ccc23)c1OC` stands 2.59%.
Under `CCCc1cc(=O)n2[nH]c(SCc3ccccc3)nc2n1` stands -0.14%; under `CCN(CC)c1ccc2cc(C(=O)O)c(=O)oc2c1`, 36.2% (active).
On to `Cc1csc(NC(=O)C2CCN(S(=O)(=O)c3ccccc3)CC2)n1`, for which the inhibition is -1.66%.
Under `CC(=O)c1nn(-c2ccccc2)c(=Nc2ccccc2)cc1C` stands 2.4%; under `O=C(COC(=O)c1ccc(S(=O)(=O)N2CCCCCC2)cc1)Nc1ccccc1C(F)(F)F`, 4.5%; under `CC(NCCc1ccc(S(N)(=O)=O)cc1)C(=O)NCc1ccccc1` (stereo unspecified), 0.46%.
Under `CCCNC(=S)NC1CC2CCCC(C1)N2CC(C)C` (stereo unspecified) stands 0.49%; under `CC(=O)Oc1ccc2c(C)c(CC(C)O)c(=O)oc2c1` (stereo unspecified), 797% [above what the read-out allows, likely interference] (active).
Under `Cc1ccc(-n2c(SCC(=O)N3CCC(C(=O)O)CC3)nc3ccccc3c2=O)cc1C` stands -6.87%.
In the case of `CCSC1(SCC)N=C(N)C2(C#N)C(c3ccccc3)NC(C)=CC12C#N` (stereo unspecified), the inhibition is 4.9%.
Turning to `COc1ccc(N2CCN(C(=O)COc3ccc4c(C)cc(=O)oc4c3)CC2)cc1`, the inhibition is 14.8%.
Under `CCCCOc1ccc(-c2nnc(-c3ccco3)o2)cc1` stands 46.1% (active); under `COc1cc(CO)ccc1OCC(=O)Nc1cccc2ccccc12`, -1.87%; under `Cc1oc(C(N)=O)cc1COc1ccc(C(N)=O)cc1`, 3.54%.
For `Cc1ccc(CCCOC(=O)C[N+]2(C)CCCC2)cc1`, the inhibition is 2.21%.
Under `O=C(NCCN1CCOCC1)c1ccc2c(c1)N(Cc1ccc(Cl)cc1)CCS2` stands 32.2% (active); under `CS(=O)(=O)Nc1cccc(C2=NN(C(=O)c3cccc(F)c3)C(c3cccs3)C2)c1` (stereo unspecified), 5.49%; under `NC(=O)CC[C@@H]1NC(=O)[C@@H]2CCCN2C(=O)c2cc([N+](=O)[O-])cc(F)c2NCCC[C@@H](C(N)=O)NC1=O`, -3.88%.
Under `CCOC(=O)Cc1csc(SCc2cc(=O)oc3cc(O)ccc23)n1` stands 2.87%; under `CCOC(=O)[C@H]1[C@H]2COc3ccc(C)cc3[C@@H]2N2C(=O)CN(Cc3ccc(F)cc3)C(=O)[C@@]12C`, 0.55%; under `CC(C)N(C(=O)CSc1nc(COc2ccccc2)nc2ccccc12)C(C)C`, -0.47%.
Under `COc1ccc2sc(-c3ccc(N(C)C)cc3)c(-c3ccc4cc[nH]c4c3)c2c1` stands 41% (active).
With `CN(CCc1ccccn1)C1CCCN(S(=O)(=O)c2ccccc2Cl)C1` (stereo unspecified), the inhibition was -1.97%.
Under `C=CC(=O)Nc1ccc(Nc2ccnc(Nc3ccc(N4CCN(C)CC4)cc3)n2)cc1` stands 3.07%; under `OCC[C@H]1C[C@@H](O)[C@H](O)[C@]2(OCCCc3ccccc32)O1`, 2.25%.
Under `CC(C)N(Cc1nnc(-c2ccccc2Br)o1)C(=O)c1cc(Cl)nc2ccccc12` stands 2.07%; under `O=C1CC2(CCCCC2)Oc2ccc(OCC(=O)N3CCOCC3)cc21`, 49.5% (active); under `CN(CCNC(=O)c1cc2c(-c3ccccc3F)nn(C)c2s1)C1CCCCC1`, 73.3% (active).
Under `COc1ccc(-n2c(C)cc(C(=O)CN3C(=O)NC4(CCc5ccccc54)C3=O)c2C)cc1` (stereo unspecified) stands 1%.
As for `O=C(Nc1ccccc1C(=O)N1CCOCC1)C1CCC(=O)N1C1CCCC1` (stereo unspecified), the inhibition was 0.4%.
As for `COc1ccc(CNC(=O)c2cc(=O)c3c(C)cc(C)cc3o2)cc1`, the inhibition is -0.13%.
Under `O=C(Nc1cccc2ccccc12)N1CCN(Cc2ccc3c(c2)OCO3)CC1` stands 41.2% (active); under `Cc1nn2c(c1-c1ccccc1)N=C(c1ccco1)CC2c1ccccc1` (stereo unspecified), -3.5%; under `O=C(NNC(=O)c1cc(-c2ccccc2Cl)nc2ccccc12)c1csc(N2CCOCC2)n1`, 1.04%.
Under `C/C(=C\c1ccco1)CN1CCC(N2CCC(C(=O)N3CCOCC3)CC2)CC1` stands -2.26%; under `COc1ccc(CCN2CC(C(=O)OCC(=O)NCc3ccccc3Cl)CC2=O)cc1OC` (stereo unspecified), -0.32%; under `COc1ccc2c3c(c(=O)oc2c1OCC(=O)C(C)(C)C)CCCC3`, 63.3% (active).
Under `O=C(O/N=C(/c1ccccc1)c1ccncc1)c1ccccc1[N+](=O)[O-]` stands 2.83%.
Regarding `O=c1cc(CN2CCN(S(=O)(=O)/C=C/c3ccccc3)CC2)c2ccc(O)cc2o1`, the inhibition was 137% (active).
Under `COCc1c(C(=O)OCc2c(C)noc2C)oc2ccccc12` stands 5.69%; under `CC1CN(/C=C/C(=O)C(F)(F)F)CC(C)O1` (stereo unspecified), -2.87%.
Under `COc1ccc(CCN(Cc2cc3cccc(C)c3[nH]c2=O)C(=O)N2CCCC2)cc1OC` stands 0.64%; under `Cc1cc(C(=O)OCC(=O)c2c(N)n(C)c(=O)n(C)c2=O)c(C)o1`, 0.07%; under `CC(=O)N1C(=O)/C(=C2\SC(=S)N(NC(=O)c3ccc(O)cc3)C2=O)c2ccccc21`, 31.8% (active).
Under `CC(Sc1sc(=S)sc1SC(C)C(=O)O)C(=O)O` (stereo unspecified) stands -1.78%.
`Cc1cc(C)cc(NC(=O)C(OC(=O)c2ccc(O)cc2)c2ccccc2)c1` (stereo unspecified): the inhibition is 2.39%.
Under `CCNC(=O)COC(=O)CCNC(=O)c1cccc(C)c1` stands -2.08%.
For the compound `CC(C)c1ccc(N(C(=O)c2ccco2)C(C(=O)NC2CCCC2)c2cccnc2)cc1` (stereo unspecified), the inhibition is -3.97%.
For `COc1cccc(NC(=O)COc2cc(C)cc3oc(=O)cc(C)c23)c1`, the inhibition is 7.86%.
